Source: PubChem BioAssay
The source made the active and inactive calls.

Tests used:
[1] = tested on: PRMT1 (protein arginine N-methyltransferase 1); assay: small molecules binding arginine methyltransferase PRMT1 – biochemical, small-molecule microarray, 635 nm fluorescence, primary screen (AID 1088); conditions: higher = more signal;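 further: binding of Prmt1 protein to compounds spotted on small-molecule microarray slides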
[2] = growth effects on S. cerevisiae YJM789 – YJM789 clinical isolate, OD600, 24 h, basal, primary screen (AID 1089); conditions: higher = more signal, called active from +8 up or from −8 down;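 further: growth of clinical yeast isolate S. cerevisiae YJM 789 seeded 1000 cells per well; test concentration not given here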
[3] = S. pombe growth modifiers, basal conditions – strain 972, OD600, 24 h, no modulator, primary screen (AID 1090);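 further: basal condition with compound alone and no growth modifier present; test concentration not given here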; conditions: S. pombe 972 growth, higher = more signal, called active from +8 up or from −8 down
[4] = budding yeast growth modifiers under rapamycin – strain BY4716, OD600, 96 h, primary screen (AID 1091); further: test concentration not given here; conditions: S. cerevisiae BY4716 + rapamycin, higher = more signal, called active from +8 up or from −8 down
[5] = molecular target: Torsin-1A-interacting protein 2 (Homo sapiens) (UniProt Q8NFQ8); assay: small molecules binding lysate-expressed LULL1 – cell lysate, human LULL1 lysate, 635/667 nm fluorescence, primary screen (AID 1092); conditions: small-molecule microarray, hLULL1 lysate binding, 635 nm fluorescence; higher = more signal;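 further: probe is lysate of COS7 cells overexpressing human LULL1; score merges per-feature 667 nm fluorescence with signal-to-noise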
[6] = optical density change of DRC41 E. coli – strain DRC41, OD650, 24 h, E. coli filamentation project, primary screen (AID 1093);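 further: MC1000 strain lacking acrAB efflux and sulA so SOS filamentation is blocked; test concentration not given here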; conditions: E. coli DRC41 growth, higher = more signal, called active from +8 up or from −8 down
[7] = probe aLefty2 binding to arrayed compounds – biochemical, biotinylated probe, 635/667 nm fluorescence, primary screen (AID 1094); conditions: small-molecule microarray, higher = more signal;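 further: score merges spot fluorescence near 667 nm with spot signal-to-noise ratio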
[8] = tested on: Noggin (protein binding on small-molecule microarray); assay: small molecules binding Noggin protein – biochemical, 635/667 nm fluorescence, primary screen (AID 1095); conditions: 635 nm fluorescence, higher = more signal;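 further: score merges 667 nm feature fluorescence with signal to noise over triplicate slides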
[9] = molecular target: Neurogenic locus notch homolog protein 3 (Homo sapiens) (UniProt Q9UM47); assay: small molecules binding NOTCH3 protein – biochemical, 635/667 nm fluorescence, primary screen (AID 1096); conditions: small-molecule microarray, 635 nm fluorescence, higher = more signal
[10] = probe aEGFR binding to arrayed compounds – biochemical, biotinylated probe, 635/667 nm fluorescence, primary screen (AID 1097); conditions: small-molecule microarray, higher = more signal;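 further: probe is a biotinylated anti-EGFR antibody binding compounds printed on slides; score combines fluorescence near 667 nm and signal to noise of each spot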

Neurogenic locus notch homolog protein 3 (Homo sapiens), sequence (Q9UM47 whole entry, looked up): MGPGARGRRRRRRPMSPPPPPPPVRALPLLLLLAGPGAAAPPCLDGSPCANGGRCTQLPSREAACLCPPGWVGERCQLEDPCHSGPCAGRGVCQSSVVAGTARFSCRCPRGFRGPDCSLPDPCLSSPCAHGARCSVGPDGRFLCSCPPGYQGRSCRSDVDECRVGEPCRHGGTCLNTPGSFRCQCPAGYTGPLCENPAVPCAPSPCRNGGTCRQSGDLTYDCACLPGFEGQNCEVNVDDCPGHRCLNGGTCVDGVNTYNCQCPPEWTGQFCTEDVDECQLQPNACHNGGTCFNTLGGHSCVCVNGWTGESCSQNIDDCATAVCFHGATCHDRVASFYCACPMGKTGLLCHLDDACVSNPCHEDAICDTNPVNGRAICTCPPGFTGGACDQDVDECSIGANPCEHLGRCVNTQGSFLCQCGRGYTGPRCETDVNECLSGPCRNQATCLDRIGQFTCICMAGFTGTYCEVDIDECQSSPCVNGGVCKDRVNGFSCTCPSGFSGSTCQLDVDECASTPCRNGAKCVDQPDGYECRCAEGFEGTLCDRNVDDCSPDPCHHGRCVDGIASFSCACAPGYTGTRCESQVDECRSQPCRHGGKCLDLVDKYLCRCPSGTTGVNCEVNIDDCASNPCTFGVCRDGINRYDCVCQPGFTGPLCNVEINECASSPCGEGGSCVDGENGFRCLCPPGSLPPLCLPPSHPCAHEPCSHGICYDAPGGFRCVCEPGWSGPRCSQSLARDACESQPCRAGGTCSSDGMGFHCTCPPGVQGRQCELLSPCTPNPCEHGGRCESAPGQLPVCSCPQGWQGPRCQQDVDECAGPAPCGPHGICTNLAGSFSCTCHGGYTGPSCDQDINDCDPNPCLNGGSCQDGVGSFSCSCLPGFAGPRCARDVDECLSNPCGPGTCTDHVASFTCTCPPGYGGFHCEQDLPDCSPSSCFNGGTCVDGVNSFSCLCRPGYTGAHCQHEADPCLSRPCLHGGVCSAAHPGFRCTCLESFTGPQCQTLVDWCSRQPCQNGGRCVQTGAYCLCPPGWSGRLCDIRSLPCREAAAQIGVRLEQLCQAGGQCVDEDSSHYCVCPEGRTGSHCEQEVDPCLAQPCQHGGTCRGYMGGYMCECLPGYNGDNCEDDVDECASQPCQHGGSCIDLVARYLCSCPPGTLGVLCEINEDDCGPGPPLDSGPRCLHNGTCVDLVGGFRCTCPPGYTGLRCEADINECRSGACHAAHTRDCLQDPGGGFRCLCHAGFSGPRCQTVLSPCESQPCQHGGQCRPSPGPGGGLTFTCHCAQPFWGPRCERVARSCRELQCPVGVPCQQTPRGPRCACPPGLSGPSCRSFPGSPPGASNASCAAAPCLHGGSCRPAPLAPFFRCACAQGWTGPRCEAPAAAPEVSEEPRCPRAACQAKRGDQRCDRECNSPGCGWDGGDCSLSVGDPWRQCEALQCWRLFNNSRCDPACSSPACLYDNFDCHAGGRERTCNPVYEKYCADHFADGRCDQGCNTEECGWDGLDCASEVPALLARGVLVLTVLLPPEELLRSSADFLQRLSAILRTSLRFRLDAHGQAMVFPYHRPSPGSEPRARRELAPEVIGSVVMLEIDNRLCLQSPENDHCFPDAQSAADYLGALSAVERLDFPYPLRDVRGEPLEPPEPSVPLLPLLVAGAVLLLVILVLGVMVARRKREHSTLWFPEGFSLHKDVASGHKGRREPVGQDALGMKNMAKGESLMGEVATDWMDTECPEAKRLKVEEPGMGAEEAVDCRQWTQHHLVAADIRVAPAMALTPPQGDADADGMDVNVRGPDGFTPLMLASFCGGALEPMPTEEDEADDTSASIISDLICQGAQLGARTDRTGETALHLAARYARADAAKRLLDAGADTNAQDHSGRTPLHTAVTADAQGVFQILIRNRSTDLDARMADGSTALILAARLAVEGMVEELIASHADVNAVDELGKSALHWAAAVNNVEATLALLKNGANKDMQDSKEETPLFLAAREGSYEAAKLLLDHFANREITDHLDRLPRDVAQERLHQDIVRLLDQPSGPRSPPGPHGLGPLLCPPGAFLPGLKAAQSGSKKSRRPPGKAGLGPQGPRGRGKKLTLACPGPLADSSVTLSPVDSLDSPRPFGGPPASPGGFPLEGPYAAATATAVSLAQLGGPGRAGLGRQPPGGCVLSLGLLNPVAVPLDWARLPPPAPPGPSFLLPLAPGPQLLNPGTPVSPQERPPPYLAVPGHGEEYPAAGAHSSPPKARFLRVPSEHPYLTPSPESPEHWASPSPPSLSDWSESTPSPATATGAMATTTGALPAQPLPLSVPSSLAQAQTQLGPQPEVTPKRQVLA
Torsin-1A-interacting protein 2 (Homo sapiens), sequence (Q8NFQ8 whole entry, looked up): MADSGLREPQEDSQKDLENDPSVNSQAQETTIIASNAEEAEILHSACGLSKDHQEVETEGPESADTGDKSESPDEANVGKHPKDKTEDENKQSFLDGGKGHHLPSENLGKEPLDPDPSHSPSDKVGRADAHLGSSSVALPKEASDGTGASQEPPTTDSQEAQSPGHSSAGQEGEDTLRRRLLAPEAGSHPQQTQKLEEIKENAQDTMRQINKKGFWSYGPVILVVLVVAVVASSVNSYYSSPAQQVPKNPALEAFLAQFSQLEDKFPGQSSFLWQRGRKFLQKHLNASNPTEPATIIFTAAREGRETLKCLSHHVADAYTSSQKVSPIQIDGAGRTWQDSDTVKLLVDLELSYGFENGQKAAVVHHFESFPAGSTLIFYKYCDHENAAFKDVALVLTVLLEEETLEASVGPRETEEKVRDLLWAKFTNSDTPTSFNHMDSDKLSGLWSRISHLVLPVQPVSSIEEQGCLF

Row | SMILES | composite z-score [1] | z-score [2] | z-score [3] | z-score [4] | composite z-score [5] | z-score [6] | composite z-score [7] | composite z-score [8] | composite z-score [9] | composite z-score [10]
1 | COC(=O)C(CC#Cc1ccc2c(c1)[C@]1(C(=O)N2)[C@H](c2ccc(OCCO)cc2)N2[C@H](c3ccccc3)[C@H](c3ccccc3)OC(=O)[C@H]2[C@@H]1C(=O)N1CCN(c2ncccn2)CC1)C(=O)OC | 1.55 | 0.722 (inactive) | 1.82 (inactive) | 3.83 (inactive) | 2.31 | -0.0711 (inactive) | 0.0971 | 1.36 | 1.05 | 0.153
2 | CCOC(=O)C1=C[C@@H](C(C)(C)C)N(S(=O)(=O)c2ccc(C)cc2)[C@H]1c1cccc(Cl)c1 | 1.4 | 1.74 (inactive) | 2.35 (inactive) | 3.04 (inactive) | 2.81 | -0.695 (inactive) | 0.195 | 1.04 | 1.08 | 0.301
3 | COc1ccc([Si](C)(C)[C@H]2[C@H](CC(=O)N3CCC[C@H]3CO)O[C@@]3(C(=O)N(Cc4ccc(N5CCC5=O)cc4)c4ccccc43)[C@@H]2C)cc1 | 1.54 | -0.647 (inactive) | -1.59 (inactive) | -1.31 (inactive) | 2.42 | 0.13 (inactive) | -0.197 | 1.65 | 1.07 | -0.0578
4 | COc1cc2c(cc1O)C(c1cccs1)N(Cc1sc3ccccc3c1Cl)CC2 (stereo not given) | 1.53 | -0.642 (inactive) | -1.93 (inactive) | -1.63 (inactive) | 3.3 | -0.31 (inactive) | 0.105 | 1.03 | 1.03 | 0.14
5 | CO[C@H]1O[C@H](CO)[C@@H](OC(=O)c2ccc(Br)cc2)[C@@H]2OC(=O)[C@H](Cc3ccccc3)C/C=C/C[C@@H](Cc3ccccc3)C(=O)O[C@@H]12 | 0.965 | -1.92 (inactive) | -1.19 (inactive) | 0.161 (inactive) | 1.63 | 2.14 (inactive) | 0.13 | 0.413 | 0.181 | -0.176
6 | [N-]=[N+]=NCc1ccccc1[C@H]1OC(c2ccc(OCCCO)cc2)=N[C@@]1(CCS(=O)(=O)c1ccccc1)C(=O)NCc1ccccc1 | 1.55 | 1.47 (inactive) | 0.431 (inactive) | 4.54 (inactive) | 3.11 | 1.28 (inactive) | 0.455 | 0.605 | 1.13 | 0.706
7 | COCCCNC(=O)[C@@]1(c2ccc([N+](=O)[O-])cc2)CC(=O)N(CC23CC4CC(CC(C4)C2)C3)[C@@H]1c1ccc(CO)cc1I | 1.3 | 1.01 (inactive) | 1.08 (inactive) | 4.92 (inactive) | 1.75 | -0.254 (inactive) | 0.0283 | 0.26 | 0.341 | -0.183
8 | Cc1ccc(S[C@]2(C(=O)NC(C)C)CC(=O)N(C(C)C)[C@@H]2c2ccc(CO)cc2I)cc1 | 0.841 | -0.466 (inactive) | -0.222 (inactive) | -0.294 (inactive) | 1.53 | 0.529 (inactive) | -0.0654 | -0.337 | -0.196 | -0.144
9 | COCCCNC(=O)[C@@]1(Sc2ccc(C)cc2)CC(=O)N(C(C)C)[C@@H]1c1ccc(CO)cc1I | 1.31 | -0.436 (inactive) | -2.98 (inactive) | 0.445 (inactive) | 2.53 | -2.04 (inactive) | -0.0225 | -0.926 | -0.365 | -0.21
10 | COC(=O)c1c2oc(c1C(=O)OC)C(=O)N1CCC[C@H]1Cn1nncc1CN(Cc1ccccc1)C(=O)N[C@H](CO)CC2 | 0.97 | 0.955 (inactive) | -0.086 (inactive) | 0.613 (inactive) | 0.983 | 1.24 (inactive) | -0.116 | 0.743 | 0.2 | 0.471
11 | C=C(COC)C(=O)CC[C@H](OC(C)=O)c1ccc(OCCO)cc1 | 1.44 | 0.389 (inactive) | -2.5 (inactive) | -1.06 (inactive) | -0.451 | 1.39 (inactive) | -0.211 | 1.93 | 0.711 | -0.0387
12 | O=c1cccc(-c2ccc(F)cc2)o1 | 0.777 | -1.28 (inactive) | -0.0295 (inactive) | -0.313 (inactive) | -0.326 | -0.428 (inactive) | -0.0591 | 0.245 | 0.784 | 0.132
13 | CC1(C)C(=O)C(c2ccccc2)=C2CN3C(=O)N(CCc4ccccc4)C(=O)C3(Cc3ccc(F)cc3)C=C21 (stereo not given) | -0.203 | 0.54 (inactive) | 0.921 (inactive) | 6.84 (inactive) | 2.52 | -2 (inactive) | 0.428 | -0.459 | 0.337 | 0.133
14 | CCOC(=O)C1=CCC(c2ccco2)N(S(=O)(=O)c2ccc(C)cc2)C1 (stereo not given) | 1.08 | -0.949 (inactive) | -0.0107 (inactive) | -0.013 (inactive) | 2.62 | 0.322 (inactive) | 0.18 | 0.637 | 1.08 | 0.0357
15 | CC(C)OC(=O)CC(=O)CC(O)c1ccc([N+](=O)[O-])cc1 (stereo not given) | 0.65 | -0.0857 (inactive) | -0.26 (inactive) | -0.34 (inactive) | 1.27 | -0.215 (inactive) | 0.0416 | -0.0624 | 0.422 | -0.213
16 | C=C(COC)/C(=C/C[C@H](OC(C)=O)c1cccc(OCCO)c1)c1cnc2ccccc2c1 | 1.53 | 1.25 (inactive) | -0.0332 (inactive) | 1.03 (inactive) | 2.18 | -0.094 (inactive) | -0.0415 | 1.64 | 1.04 | -0.0267
17 | CC(=O)NCCCC[C@@H]1NC(=O)[C@H]2C[C@@H](C(=O)NCCCCCNC(=O)CS)[C@@H](c3cccc(OCCO)c3)N2C1=O | 0.896 | 0.778 (inactive) | 0.0625 (inactive) | 0.0709 (inactive) | 3.18 | -0.418 (inactive) | -0.184 | 0.52 | 0.059 | -0.104
18 | COc1ccc(C#Cc2ccc3c(c2)[C@]2(C(=O)N3)[C@H](c3ccc(OCCO)cc3)N3[C@H](c4ccccc4)[C@H](c4ccccc4)OC(=O)[C@H]3[C@@H]2C(=O)N2CCc3cc(OC)c(OC)cc3C2)cc1 | 1.55 | 2.27 (inactive) | 1.94 (inactive) | 4.57 (inactive) | 2.81 | 0.0933 (inactive) | -0.209 | 0.784 | 1.12 | 0.481
19 | CC(C)=CCCC(C)=CC(O)C1C=CC2C(=O)N(c3ccccc3)C(=O)C2N1Nc1ccccc1F (stereo not given) | 0.945 | -1.23 (inactive) | -0.347 (inactive) | -0.707 (inactive) | 2.41 | 0.401 (inactive) | -0.166 | -0.0409 | 0.761 | -0.0828
20 | CC1CC/C=C\[C@H]2OC34C=CCN(C(C)(C)C)C(=O)[C@H]3N(C(CO)C(C)C)C(=O)[C@@H]4C2C(=O)O1 (stereo not given in full) | -0.447 | -1.38 (inactive) | -0.429 (inactive) | -0.851 (inactive) | 2.5 | -0.515 (inactive) | -0.147 | 0.476 | 0.551 | -0.0968
21 | [N-]=[N+]=Nc1ccccc1C[C@]1(C(=O)O)N=C(c2ccc(OCCCO)cc2)O[C@H]1c1ccccc1 | 1.34 | 3.9 (inactive) | 0.888 (inactive) | 0.712 (inactive) | 3.11 | 0.464 (inactive) | 0.0116 | -0.0597 | 0.703 | -0.0828
22 | COC(=O)[C@@]1(Cc2ccc(F)cc2)[C@H]2c3cc(C(=O)N4CCCC4)n(CC4CC4)c3C[C@H]2CN1C(=O)c1ccccc1 | 0.649 | -0.223 (inactive) | 0.64 (inactive) | 0.125 (inactive) | 3.32 | -0.475 (inactive) | 0.329 | 0.577 | 1.1 | 0.358
23 | [N-]=[N+]=Nc1ccccc1C[C@]1(C(=O)O)N=C(c2ccc(OCCCO)cc2)O[C@H]1c1ccccc1N=[N+]=[N-] | 1.43 | -0.228 (inactive) | -0.896 (inactive) | -1.17 (inactive) | 3.05 | 0.814 (inactive) | 0.376 | -0.359 | 0.942 | 0.0729
24 | [N-]=[N+]=Nc1ccccc1[C@@H]1OC(c2ccc(OCCCO)cc2)=N[C@]1(Cc1ccccc1)C(=O)NCc1ccccc1 | 1.47 | -1.79 (inactive) | -0.27 (inactive) | 3.07 (inactive) | 3.43 | -0.0484 (inactive) | 0.298 | 0.849 | 1.11 | 0.454
25 | CCOC(=O)C[C@H]1[C@H](OC(=O)c2cc3ccccc3oc2=O)[C@@H](NC(=O)c2ccc3ccccc3c2)c2cc(OCCCO)ccc2N1C(=O)Cc1ccc(OC)cc1 | 0.631 | 0.173 (inactive) | 0.106 (inactive) | -1.33 (inactive) | 2.48 | -0.436 (inactive) | -0.0359 | 0.405 | 0.872 | 0.0009
26 | CCOC(=O)C[C@H]1[C@H](OC(=O)c2ccc(-c3ccccc3)cc2)[C@@H](NC(=O)CC(C)C)c2cc(OCCCO)ccc2N1C(=O)c1ccccc1 | 0.468 | 0.72 (inactive) | 1.4 (inactive) | 1.38 (inactive) | 1.49 | -0.513 (inactive) | -0.107 | 0.49 | 0.952 | 0.048
27 | COc1cccc(/C=C(\C#N)C(=O)Nc2c(C)n(C)n(-c3ccccc3)c2=O)c1 | 0.564 | -1.58 (inactive) | -0.958 (inactive) | -0.978 (inactive) | 2.66 | -0.23 (inactive) | 0.0852 | 0.161 | 0.539 | -0.0828
28 | Cc1ccccc1C(O)C1C=CC2C(=O)NC(=O)C2N1Nc1ccc(Cl)cc1Cl (stereo not given) | 0.528 | -2.09 (inactive) | -2.81 (inactive) | 0.797 (inactive) | 2.27 | -1.24 (inactive) | 0.106 | 0.287 | 0.765 | -0.125
29 | C=CCNC(=O)[C@@H]1[C@H]2C(=O)O[C@H](c3ccccc3)[C@H](c3ccccc3)N2[C@H](c2ccc(O)cc2)[C@@]12C(=O)N(C(=O)OCCOC)c1ccc(C#CCCO)cc12 | 1.41 | 0.434 (inactive) | 0.53 (inactive) | 1.17 (inactive) | 2.57 | -0.369 (inactive) | 0.0278 | 0.686 | 0.52 | 0.189
